Measured values published in PubChem BioAssay (NCI).
Compounds without any hit were thinned out: in the full panel of roughly 79,000, 15% have a hit. Activity calls are given as the source filed them. Rule as the data show it: active = growth inhibition above about 70%; inactive = the rest.

What was measured:
[1] = NCI Yeast Anticancer Drug Screen. Data for the mec2-1 strain (AID 157); conditions: S. cerevisiae mec2-1 strain, active compounds read high
How it was run: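 Cells of the genetically defined mec2-1 yeast strain are incubated with test compound. Inhibition of growth is calculated against vehicle-treated controls.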

[2] = NCI Yeast Anticancer Drug Screen. Data for the rad14 strain (AID 159);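 also: 0% = growth of vehicle-treated control cultures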; conditions: S. cerevisiae rad14 strain growth inhibition, active compounds read high
How it was run: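 A mutant yeast strain defective in DNA damage repair is treated with compound; inhibition of its growth is scored against untreated, vehicle-exposed cultures.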

[3] = NCI Yeast Anticancer Drug Screen. Data for the sgs1 mgt1 strain (AID 161);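 also: 0% = growth of cultures given vehicle only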; conditions: S. cerevisiae sgs1 mgt1 strain, active compounds read high
How it was run: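 Mutant yeast exposed to compound; growth scored against vehicle-only wells.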

[4] = NCI Yeast Anticancer Drug Screen. Data for the CLN2oe strain (AID 163);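 also: 0% = growth of vehicle-only control cultures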; conditions: S. cerevisiae CLN2oe strain, active compounds read high
How it was run: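 Strain altered in cell-cycle control, incubated with compound; growth compared to solvent-treated controls.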

[5] = NCI Yeast Anticancer Drug Screen. Data for the cln2 rad14 strain (AID 165);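 also: 0% = growth equal to vehicle treated cultures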; conditions: S. cerevisiae cln2 rad14 strain, active compounds read high
How it was run: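 The screen exposed genetically defined yeast (cln2 rad14) to test compounds and scored growth inhibition relative to vehicle-treated controls.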

[6] = NCI Yeast Anticancer Drug Screen. Data for the bub3 strain (AID 167); conditions: S. cerevisiae bub3 mutant strain, active compounds read high
How it was run: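 Steps: expose the mutant yeast strain to compound; grow alongside vehicle-treated cultures; measure growth; express inhibition against the vehicle cultures.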

[7] = NCI Yeast Anticancer Drug Screen. Data for the mlh1 strain (AID 171);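 also: 0% = growth of vehicle-treated control cultures of the same strain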; conditions: S. cerevisiae mlh1 strain growth inhibition, active compounds read high
How it was run: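 Yeast screen: mutant strain plus compound, growth scored against vehicle control wells.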

[8] = NCI Yeast Anticancer Drug Screen. Data for the sgs1 strain (AID 173);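 also: 0% = growth of vehicle-only control cultures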; conditions: S. cerevisiae sgs1 mutant, active compounds read high
How it was run: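 Inhibition of yeast growth served as the measure. The mutant strain was treated with each compound, and growth was normalised to cultures receiving vehicle alone.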

[9] = NCI Yeast Anticancer Drug Screen. Data for the mlh1 rad18 strain (AID 175); conditions: S. cerevisiae mlh1 rad18 strain growth inhibition, active compounds read high
How it was run: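 Compound-treated yeast growth, normalised to vehicle controls. Strain bears defined DNA repair mutations.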

[10] = NCI Yeast Anticancer Drug Screen. Data for the rad18 strain (AID 177); conditions: S. cerevisiae rad18 mutant growth inhibition, active compounds read high
How it was run: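 Inhibition values reflect reduced yeast growth compared with vehicle-treated controls, using a strain engineered with a DNA damage repair defect.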

[11] = NCI Yeast Anticancer Drug Screen. Data for the rad52 strain (AID 147);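 also: 0% = growth of vehicle-treated control cultures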; conditions: S. cerevisiae rad52 mutant growth inhibition, active compounds read high
How it was run: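 Genetically altered yeast (DNA damage repair defect) treated with compound; inhibition calculated relative to vehicle.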

[12] = NCI Yeast Anticancer Drug Screen. Data for the wt1 strain (AID 149);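 also: 0% = growth of vehicle-treated wt1 cultures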; conditions: S. cerevisiae wt1 strain (SPY 50644) growth inhibition, active compounds read high
How it was run: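 Compounds are added to wt1 yeast cultures. Growth is then measured. Inhibition is expressed relative to vehicle-treated controls.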

[13] = NCI Yeast Anticancer Drug Screen. Data for the rad50EPP+ strain (AID 151);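 also: 0% = growth of vehicle-treated control cultures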; conditions: S. cerevisiae rad50 mutant strain, active compounds read high
How it was run: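 Strain rad50EPP+; compound exposure; % growth inhibition vs vehicle.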

[14] = NCI Yeast Anticancer Drug Screen. Data for the mgt1 strain (AID 153); conditions: S. cerevisiae mgt1 mutant growth inhibition, active compounds read high
How it was run: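 Read-out: yeast growth inhibition vs vehicle control. Strain mgt1, drawn from a panel altered in DNA damage repair or cell cycle control.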

[15] = NCI Yeast Anticancer Drug Screen. Data for the rad50 strain (AID 155);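 also: 0% = growth of vehicle-only cultures of the same strain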; conditions: S. cerevisiae rad50 strain growth inhibition, active compounds read high
How it was run: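 Inhibition values express reduced yeast growth in compound-treated cultures relative to vehicle-treated controls.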

[16] = at 5.0 µM (retest, dose inferred, filed as 0.5)
[17] = at 50.0 µM (retest, dose inferred, filed as 5.0)

Measured: growth inhibition

Nc1cc(N)c(N=Nc2cccc3c(S(=O)(=O)O)cccc23)cc1N=Nc1cc([N+](=O)[O-])ccc1O
active: [3]; [17] 84% | [5]; [17] 92% | [6]; [17] 79% | [6]; at 50.0 µM 70.8%
inactive: [1]; [16] 64% | [1]; at 11.0 µM -11% | [1]; at 33.0 µM -17% | [1]; [17] 69% | [1]; at 50.0 µM 4.9% | [1]; at 100.0 µM 17% | [2]; at 1.2 µM -17% | [2]; at 3.7 µM -22% | [2]; at 11.0 µM -19% | [2]; at 33.0 µM -18% | [2]; at 100.0 µM 47% | [3]; [16] -10% | [3]; at 50.0 µM 26.4% | [4]; at 1.2 µM 4% | [4]; at 3.7 µM 16% | [4]; at 11.0 µM -4% | [4]; at 33.0 µM -7% | [4]; at 100.0 µM -3% | [5]; [16] 33% | [5]; at 50.0 µM 42.5% | [6]; at 1.2 µM -6% | [6]; at 3.7 µM 6% | [6]; [16] 19% | [6]; at 11.0 µM 10% | [6]; at 33.0 µM 0% | [6]; at 100.0 µM 53% | [7]; at 1.2 µM -15% | [7]; at 3.7 µM -21% | [7]; at 11.0 µM -15% | [7]; at 33.0 µM -18% | [7]; at 100.0 µM 23% | [8]; at 1.2 µM -7% | [8]; at 3.7 µM 24% | [8]; at 11.0 µM 19% | [8]; at 33.0 µM 34% | [8]; at 100.0 µM 59% | [9]; [16] 52% | [9]; [17] 48% | [9]; at 50.0 µM 65.7% | [10]; at 1.2 µM -13% | [10]; at 3.7 µM -28% | [10]; at 11.0 µM -23% | [10]; at 33.0 µM -16% | [10]; at 100.0 µM 36%

COc1cc2ccnc(-c3c4ccccc4c(N)c4c(OC)c(OC)ccc34)c2cc1OC
inactive: [11]; at 1.2 µM 5% | [11]; at 3.7 µM 20% | [11]; at 11.0 µM 60% | [12]; at 1.2 µM -4% | [12]; at 3.7 µM -5% | [12]; at 11.0 µM -5% | [12]; at 33.0 µM -4% | [12]; at 100.0 µM 30% | [13]; at 1.2 µM 0% | [13]; at 3.7 µM 11% | [13]; at 11.0 µM 22% | [13]; at 33.0 µM 31% | [13]; at 100.0 µM 49% | [14]; at 1.2 µM -1% | [14]; at 3.7 µM -1% | [14]; at 11.0 µM 0% | [14]; at 33.0 µM 2% | [14]; at 100.0 µM 50% | [15]; at 1.2 µM 16% | [15]; at 3.7 µM 50% | [15]; at 50.0 µM 19.3% | [1]; at 1.2 µM -1% | [1]; at 3.7 µM 2% | [1]; [16] 33% | [1]; at 11.0 µM 1% | [1]; at 33.0 µM 7% | [1]; [17] 33% | [1]; at 50.0 µM -2.3% | [1]; at 100.0 µM 46% | [2]; at 1.2 µM 1% | [2]; at 3.7 µM 1% | [2]; at 11.0 µM 3% | [2]; at 33.0 µM 8% | [2]; at 100.0 µM 43% | [3]; [16] 24% | [3]; [17] 24% | [3]; at 50.0 µM -13.9% | [4]; at 1.2 µM -1% | [4]; at 3.7 µM 7% | [4]; at 11.0 µM 9% | [4]; at 33.0 µM 17% | [4]; at 100.0 µM 37% | [5]; [16] 22% | [5]; [17] 22% | [5]; at 50.0 µM 10.8% | [6]; at 1.2 µM -5% | [6]; at 3.7 µM 1% | [6]; [16] -3% | [6]; at 11.0 µM 9% | [6]; at 33.0 µM -4% | [6]; [17] -3% | [6]; at 50.0 µM 6.45% | [6]; at 100.0 µM 24% | [7]; at 1.2 µM -4% | [7]; at 3.7 µM -2% | [7]; at 11.0 µM 0% | [7]; at 33.0 µM 2% | [7]; at 100.0 µM 52% | [8]; at 1.2 µM -1% | [8]; at 3.7 µM 1% | [8]; at 11.0 µM 6% | [8]; at 33.0 µM 23% | [9]; [16] 23% | [9]; [17] 23% | [10]; at 1.2 µM 0% | [10]; at 3.7 µM -5% | [10]; at 11.0 µM 8% | [10]; at 33.0 µM 31%
active: [11]; at 33.0 µM 86% | [11]; at 100.0 µM 93% | [15]; [16] 78% | [15]; at 11.0 µM 77% | [15]; at 33.0 µM 90% | [15]; [17] 78% | [15]; at 100.0 µM 94% | [8]; at 100.0 µM 70% | [9]; at 50.0 µM 72.7% | [10]; at 100.0 µM 74%

CCCCOCn1c(=O)[nH]c(=O)c2cc(Br)ccc21
active: [3]; [17] 91% | [3]; at 50.0 µM 90.2% | [5]; [17] 86% | [6]; [17] 92% | [6]; at 50.0 µM 82.2%
inactive: [11]; at 1.2 µM -35% | [11]; at 3.7 µM -45% | [11]; at 11.0 µM -30% | [11]; at 33.0 µM -6% | [11]; at 100.0 µM -10% | [12]; at 1.2 µM -37% | [12]; at 3.7 µM -18% | [12]; at 11.0 µM -58% | [12]; at 33.0 µM -44% | [12]; at 100.0 µM -39% | [13]; at 1.2 µM -59% | [13]; at 3.7 µM -71% | [13]; at 11.0 µM -50% | [13]; at 33.0 µM -61% | [13]; at 100.0 µM -92% | [14]; at 1.2 µM -52% | [14]; at 3.7 µM -36% | [14]; at 11.0 µM -47% | [14]; at 33.0 µM -32% | [14]; at 100.0 µM -32% | [15]; at 1.2 µM -35% | [15]; at 3.7 µM -26% | [15]; [16] 21% | [15]; at 11.0 µM -10% | [15]; at 33.0 µM -24% | [15]; [17] 22% | [15]; at 50.0 µM 18.7% | [15]; at 100.0 µM -15% | [1]; at 1.2 µM -1% | [1]; at 3.7 µM 6% | [1]; [16] 14% | [1]; at 11.0 µM 2% | [1]; at 33.0 µM 11% | [1]; [17] 11% | [1]; at 50.0 µM 4.05% | [1]; at 100.0 µM -5% | [2]; at 1.2 µM -22% | [2]; at 3.7 µM -50% | [2]; at 11.0 µM -39% | [2]; at 33.0 µM -35% | [2]; at 100.0 µM -42% | [3]; [16] 59% | [4]; at 1.2 µM -20% | [4]; at 3.7 µM -11% | [4]; at 11.0 µM -38% | [4]; at 33.0 µM -21% | [4]; at 100.0 µM -29% | [5]; [16] 32% | [5]; at 50.0 µM 17.8% | [6]; at 1.2 µM -46% | [6]; at 3.7 µM -36% | [6]; [16] 23% | [6]; at 11.0 µM -35% | [6]; at 33.0 µM -39% | [6]; at 100.0 µM -33% | [7]; at 1.2 µM -48% | [7]; at 3.7 µM -48% | [7]; at 11.0 µM -41% | [7]; at 33.0 µM -41% | [7]; at 100.0 µM -62% | [8]; at 1.2 µM -18% | [8]; at 3.7 µM -7% | [8]; at 11.0 µM -16% | [8]; at 33.0 µM -18% | [8]; at 100.0 µM -8% | [9]; [16] 28% | [9]; [17] 32% | [9]; at 50.0 µM 26.9%
